GDH-TPI counter-1: GDH-TPI coupled enzyme inhibition counter-screen. 360,000 tested, 1.2% active. inhibition, % at 4.8 µM. GDH-TPI coupled enzyme counterscreen, NADH absorbance; in the data active = inhibition above about 30%;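 also: 0% = DMSO wells and 100% = wells lacking the enzyme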
BioA inh: blocks M. tuberculosis BioA enzyme activity | purified M. tuberculosis BioA enzyme, plate reader | inhibition, % at 9.99 µM | 360,000 tested, 0.096% active | AID 602481; in the data active = inhibition above about 40%
Mtb FBA inh: Mtb fructose-bisphosphate aldolase inhibition; inhibition, % at 1 µM; 360,000 tested, 2.3% active; P9WQA3; purified M. tuberculosis FBA, fluorescence read-out;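 also: 0% = vehicle and 100% = reference inhibitor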
Target sequence (P9WQA3 whole entry, looked up): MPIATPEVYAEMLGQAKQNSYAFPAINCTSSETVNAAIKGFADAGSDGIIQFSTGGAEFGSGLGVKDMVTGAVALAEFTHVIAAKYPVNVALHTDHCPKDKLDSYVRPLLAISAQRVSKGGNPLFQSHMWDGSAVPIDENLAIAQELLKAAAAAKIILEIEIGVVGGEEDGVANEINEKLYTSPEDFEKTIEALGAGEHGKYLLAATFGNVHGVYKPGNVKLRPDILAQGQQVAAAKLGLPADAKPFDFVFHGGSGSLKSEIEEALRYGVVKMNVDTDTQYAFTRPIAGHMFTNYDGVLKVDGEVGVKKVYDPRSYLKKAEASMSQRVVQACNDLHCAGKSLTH
Vc quorum ag-1: induces V. cholerae light production without autoinducers; V. cholerae BH1578 lux reporter, luminescence, 6 h; AID 588436; activation, % at 18.7 µM; 350,000 tested, 0.16% active; in the data active = activation mostly above about 9.7%, no sharp cut-off
Vc quorum ag-2: induces V. cholerae light production without autoinducers. activation, % at 50 µM. V. cholerae BH1578 lux reporter, luminescence, 6 h. shares compounds with Vc quorum ag-1. 620 tested, under 10 active; call rule not given here
Mtb FBA confirm: Mtb FBA inhibition, confirmed. shares compounds with Mtb FBA inh. purified M. tuberculosis FBA, fluorescence read-out. inhibition, % at 1 µM. 5,600 tested, 78% active. AID 651616;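 also: 0% = vehicle wells and 100% = reference inhibitor wells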
GDH-TPI counter-2: GDH-TPI inhibition counter-screen for FBA inhibitors; shares compounds with Mtb FBA inh; GDH-TPI coupled enzyme counterscreen, fluorescence; inhibition, % at 1 µM; 5,600 tested, 81% active; AID 652141; in the data active = inhibition above about 10%
An asterisk follows results filed as active; i = inactive; · = not tested or not shown; + = active, no number. Hits are enriched below; roughly 3% of the tested compounds scored in any of these assays. Rule as the data show it, unless noted: active = inhibition above about 27%; inactive = the rest.

SMILES | GDH-TPI counter-1 | BioA inh | Mtb FBA inh | Vc quorum ag-1 | Mtb FBA confirm | GDH-TPI counter-2 | others
COC(=O)C[C@@H]1CC[C@@H]2[C@@H](COc3ccc(NC(=O)c4cnccn4)cc3C(=O)N2C)O1 | · | 27 | · | · | · | ·
Cc1c(OCC(=O)N[C@@H](Cc2ccccc2)C(=O)O)ccc2c1oc(=O)c1ccccc12 | 12 | 4 | 52* | -1 | + | +
O=C(COC(=O)c1ccc(Cl)nc1)Nc1ccc2ccccc2c1 | 0 | -3 | -1 | 14 | · | · | Vc quorum ag-2=0
CC(C)NC(=O)N[C@@H]1CC[C@@H](CCNC(=O)C2CCC2)O[C@@H]1CO | · | -1 | · | · | · | ·
CCOCCCNC(=O)C(NC(=O)CNC(=O)c1ccccc1)c1ccccc1 (centres undefined) | 11 | 0 | -2 | 28* | · | · | Vc quorum ag-2=0
C=CCSc1nc(N)c(C(=O)Nc2ccccc2)cc1C#N | 20 | -2 | -2 | i | · | ·
COc1ccc(-c2c[n+]3c4n2CCCCC4=C(c2ccc(Br)cc2)C3)cc1 | 8 | 0 | 75* | i | 136* | 105*
Cc1ccccc1Cn1c(O)c(N=NC(=S)Nc2ccccc2F)c2ccccc21 | 8 | · | -9 | -1 | · | ·
O=C(N/N=C/c1ccncc1)c1cnccn1 | 4 | · | 6 | 0 | · | ·
Cn1c(=O)oc(=O)c2ccccc21 | 17 | 0 | 94* | -4 | 135* | 116*
C=CCNC(=O)c1cc2c(=O)n3cccc(C)c3nc2s1 | 18 | -1 | 93* | i | 165* | 133*
COc1ccc(S(=O)(=O)N[C@@H]2C=C[C@H](CC(=O)NCc3ccccc3F)O[C@@H]2CO)cc1 | · | -1 | · | · | · | ·
CCn1cc(C(=O)NC2CCCCC2C)c(=O)c2ccc(C)nc21 (centres undefined) | 14 | -2 | -4 | 30* | · | · | Vc quorum ag-2=0
CCOC(=O)Cc1c(C)[nH]c(=S)[nH]c1=O | -8 | -1 | -1 | 17* | · | · | Vc quorum ag-2=8
COc1ccc(C(=O)CSc2nnc3ccccn23)cc1OC | 8 | · | 2 | i | · | ·
CCN(C(=O)c1cnc(NC(C)C)cc1C(F)(F)F)c1ccc(Cl)cc1Cl | 10 | 0 | 51* | i | 85* | 62*
CCc1ccc(C(=O)OCC(=O)NC2CCCC2)cc1 | 8 | -1 | 1 | · | · | · | Vc quorum ag-2=i
C[C@@H]1CN([C@@H](C)CO)C(=O)c2cc(NC(=O)Nc3ccc4c(c3)OCO4)ccc2O[C@H]1CN(C)C | · | -2 | · | · | · | ·
CC1(CCc2ccc3c(c2)OCO3)NC(=O)c2ccccc2N1 (centres undefined) | -4 | -1 | 50* | i | 150* | 114*
CCN1CC(c2ccccc2)C(c2ccc(Cl)cc2)=N1 (centres undefined) | 1 | 1 | 5 | -1 | · | ·
Cc1nn2cnnc2c(C)c1Cc1c(F)cccc1Cl | -3 | 6 | 141* | 165* | · | · | Vc quorum ag-2=10
O=C1C=C(Nc2ccc(O)cc2)CC(c2ccco2)C1 (centres undefined) | 14 | 8 | -2 | -4 | · | ·
COCCOC(=O)N1C(=O)[C@@]2(c3cc(C#CC4(O)CCCCCC4)ccc31)[C@H](c1ccccc1OCCO)N1[C@H](c3ccccc3)[C@H](c3ccccc3)OC(=O)[C@H]1[C@@H]2C(=O)N1CCc2cc(OC)c(OC)cc2C1 | · | 5 | · | · | · | ·
CC[C@@H]1C(c2cccc(Cl)c2)=NN(c2ccc(Br)cc2)[C@H]1C(=O)N1CCOC1=O | 15 | -2 | 55* | i | 60* | 43*
CC(C)(C)NC(=O)c1ccc2nccnc2c1 | 18 | · | -4 | i | · | ·
SMILES | GDH-TPI counter-1 | BioA inh | Mtb FBA inh | Vc quorum ag-1 | Mtb FBA confirm | GDH-TPI counter-2 | others
COc1ccc(CCNC(=O)C2CCN(C(=O)c3ccccc3C)CC2)cc1 | 6 | 6 | 49* | 0 | -4 | -4
Cc1c(C)c2cc(Cl)c(OCc3nn[nH]n3)cc2oc1=O | 12 | 1 | 55* | -1 | 92* | 75*
C[C@H](O)C#Cc1ccc2c(c1)O[C@H](CN(C)C(=O)CN(C)C)[C@H](C)CN([C@@H](C)CO)S2(=O)=O | · | 1 | · | · | · | ·
COc1cc2cc(CN(CCO)S(=O)(=O)c3ccccc3)c(=O)[nH]c2cc1OC | 38* | 0 | 38* | 0 | 88* | 71*
N#CCSc1ccccc1NC(=O)COC(=O)CCNC(=O)c1ccc([N+](=O)[O-])cc1 | 1 | 9 | 2 | 9 | · | · | Vc quorum ag-2=0
CCCc1cc(=O)n2[nH]cc(-c3ccc(Cl)cc3)c2n1 | 9 | -1 | 54* | 41* | -11 | -11 | Vc quorum ag-2=0
CN(CCc1ccccn1)C(=O)CCC1CCCN(C(=O)c2cscn2)C1 (centres undefined) | 0 | · | -1 | 0 | · | ·
CCOC(=O)CC(=O)CSc1nc(-c2cccnc2)ccc1C#N | 26 | 19 | 38* | i | + | +
CCCn1c(-c2cccc(F)c2)nc2c1c(=O)[nH]c(=O)n2Cc1ccccc1 | -1 | 0 | 6 | 0 | · | ·
C[C@@H]1CN([C@@H](C)CO)C(=O)Cc2cc(NC(=O)Cc3ccccc3)ccc2O[C@@H]1CN(C)S(=O)(=O)c1cn(C)cn1 | · | -1 | · | · | · | ·
COc1ccc(NC(=O)N(C)C[C@@H]2OCCCC[C@H](C)Oc3ccc(NS(=O)(=O)c4ccc(OC)cc4)cc3C(=O)N([C@H](C)CO)C[C@@H]2C)cc1 | · | -1 | · | · | · | ·
Cc1cc2oc(=O)cc(CN3CCC(C)CC3)c2cc1Cl | 0 | 0 | 1 | 26* | · | · | Vc quorum ag-2=4
CC(C)C(OC(=O)c1ccco1)C(=O)NCc1ccc2c(c1)OCO2 (centres undefined) | 2 | -1 | 74* | i | 135* | 84*
CCOC(=O)CNc1c(-c2ccc(Cl)cc2)nc2cnccn12 | 20 | -1 | 68* | 25* | 56* | 50* | Vc quorum ag-2=0
CC=Cc1ccc2n(c1=O)C[C@H]1[C@H](CO)[C@@H](C(=O)NCc3ccccc3)N(Cc3cncnc3)[C@@H]21 (mixture of isomers) | · | 0 | · | · | · | ·
O=C(Nc1ccc2c(c1)nc1n2CCN(Cc2ccccc2)C1)NC1CCCCC1 | 8 | -1 | 80* | i | 16 | 11*
O=C(CN1CCN(Cc2ccc(F)cc2Cl)C1=O)NCCc1ccccc1 | 4 | 1 | 0 | 0 | · | ·
COC(=O)C[C@H]1C[C@@H]2c3cc(NC(=O)CC4CC4)ccc3O[C@@H]2[C@@H](CO)O1 | · | 1 | · | · | · | ·
Cc1ccccc1CC1(CO)CCCN(C(=O)CCCN2CCCCC2=O)C1 (centres undefined) | 3 | -2 | 29* | 0 | 24 | 23*
CC(C)n1nnnc1SCC(=O)c1ccc2c(c1)OCCO2 | 0 | 0 | -1 | + | · | · | Vc quorum ag-2=i
Cc1ccc(-c2csc3nc4cc(C(N)=O)ccc4c(=O)n23)cc1 | 15 | 1 | 29* | 1 | 2 | -2

Screening data from PubChem BioAssay.
